Compound activity: PubChem BioAssay, National Center for Advancing Translational Sciences (NCATS)
Only some compounds are listed: those with a hit (about 5.5% of all), similar ones and a draw of the others.
ELG1 repair inh: inhibitors of ELG1-dependent DNA repair in HEK293T cells. HEK293T ELG1-luciferase reporter, luminescence, 16 h; DNA damage induced by 5-fluorouridine. Potency, µM (doses to about 46.1 µM), without a hit: top-dose activity change, negative = inhibition, usual class: inhibitors. 330,000 compounds, 2.3% hits. AID 504467; note: potency is the fitted concentration of half-maximal effect; nearly all actives have a fitted effect of over 55% in size
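Quantitative HTS, concentration-response format. 2,000 cells/well co-treated with 5-fluorouridine and compound, 16 hr in 5% CO2 at 37 °C; ONE-Glo luminescence read after 30 min.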
Sfp PPTase inh: blocks B. subtilis Sfp PPTase activity; AID 1490; Biochemical Sfp PPTase activity, qHTS; 310,000 compounds, 3.5% hits; Q9F4F7; Potency, µM, inactives show largest response in the series, negative = inhibition, hits mostly inhibitors;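 note: the enzyme is Sfp with the accession as filed and its product quenches rhodamine fluorescence; potency is the fitted concentration of half-maximal effect; 0% = enzyme reaction without inhibitor and -100% = no enzyme wells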
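Step 1, compound plus 15 nM Sfp-PPTase, 15 min, room temperature. Step 2, add rhodamine-CoA (5 uM) and BHQ-2-YbbR (12.5 uM). Step 3, read 525/598 nm fluorescence at 0 and 30 min.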
Giardia kill: kills Giardia lamblia | activity change, % at 7.66 µM, hits read low | 340,000 compounds, 0.15% hits | Giardia lamblia trophozoite viability; in the data active = activity change below about -80%; inconclusive = between about -30% and that limit;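 note: parasites exposed to compound for two days anaerobically before the ATP read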
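Viability, read as ATP luminescence: trophozoites at 100 cells/well, compound added, 48 hrs anaerobic at 37 deg C, then 15-30 min room-temperature development before reading.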
Coupling enz: counter-screen for Giardia aldolase inhibitors: coupling enzyme system; coupling enzyme system counterscreen, AmpLite Red fluorescence; activity change, negative = inhibition, % at 58.2 µM, hits read low; 290,000 compounds, 0.67% hits; in the data active = activity change below about -30%
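Compounds tested against the coupling enzymes alone at 57.5 uM final; readout was AmpLite Red fluorescence (525/598 nm) after 20 min at RT.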
* marks the source's active call; other numbers are inactive results; ? = inconclusive; . = no result given. Unless noted, calls come from the whole dose curve; as a rule, active = well fitted curve in the direction sought with a large enough effect; inconclusive = small, poorly fitted or top-dose-only effect, or another doubt; inactive = no such curve, though single readings can be large; an effect the other way counts as inactive or inconclusive. Unless noted, % is set by controls: 0 for no effect and ±100 for the full control effect.

SMILES	ELG1 repair inh	Sfp PPTase inh	Giardia kill	Coupling enz
Cc1nn(-c2ccc(N3CCOCC3)nn2)c(C)c1CCC(=O)N1CCN(C)CC1	6%	7%	1	3
Cc1ccc(N2CC(C(=O)N3CCCCCC3)CC2=O)cc1 (stereo not given)	?	17%	5	.
CCCCNc1c2c3c(cccc3n(C)c1=O)C(=O)c1ccccc1-2	16µM*	-12%	-6	0
C=CCn1c(-c2ccc(OC)c(OC)c2)n[nH]c1=S	24%	79µM*	13	-1
CCCn1c(SCC(=O)C(C)(C)C)nc2ccccc21	-5%	56µM*	30	1
CC1O[C@@H]2O[C@](O[C@H](C)CC[C@@H](C)O)(c3ccccc3)O[C@@H]2C[C@H]1O (stereo not given in full)	26%	.	-4	.
CCOc1ccc(C2c3c(oc4cc(C)c(C)cc4c3=O)C(=O)N2CCCN2CCOCC2)cc1 (stereo not given)	-25%	50µM*	7	-3
Oc1cc2c(cc1CN1CCN(c3ncccn3)CC1)OCO2	11%	-6%	-8	.
Cc1cc(C)c(C)c(OCCCOc2cccc3cccnc23)c1	-14%	71µM*	3	0
O=C(NCC1COc2ccccc2O1)c1cc(S(=O)(=O)N2CCOCC2)c(Cl)cc1Cl (stereo not given)	18µM*	.	12	.
CC(=O)c1c(C)[nH]c(C(=O)OCC(=O)c2ccc3c(c2)NC(=O)CO3)c1C	0%	.	-1	.
CCOc1ccc(-c2nnc3ccc(SCc4ccc(C(=O)OC)o4)nn23)cc1	21µM*	11µM*	13	-3
CC(C)N(C(=O)[C@H]1C[C@H](CC(=O)NCCC2=CCCCC2)C(=O)N2CCc3c([nH]c4cc(-c5ccco5)ccc34)[C@]12C)C(C)C	-12%	.	1	.
Cn1c(N)c(C(=O)/C=C/c2ccccc2)c(=O)[nH]c1=O	?	50µM*	-2	0
COc1cccc(-c2nccc(NCc3cccs3)n2)c1	.	79µM*	.	-4
COc1ccc(-c2ccc([C@H]3[C@H]4C=CC[C@@H](C)[C@@H]4C(=O)N3Cc3ccccc3)c(F)c2)cc1OC	?	22µM*	-5	0
O=C(O)c1cc(-c2ccc(Cl)c(Cl)c2)n(-c2ccccc2)n1	-3%	12%	-9	-5
COc1cccc(-c2cc(C(F)(F)F)n3nc(C(=O)N4CCCCC4c4cccnc4)cc3n2)c1 (stereo not given)	21µM*	-28%	-7	4
O=C(C1CCCN(c2ncnc3c2nc2n3CCCCC2)C1)N1CCN(c2ccc(F)cc2)CC1 (stereo not given)	?	18%	18	0
Cc1ncoc1C(=O)Nc1ncc([N+](=O)[O-])s1	?	-93%	-87*	1
COc1cc(C(=O)Nc2cc(-c3nc4cc(C)ccc4o3)ccc2C)cc(OC)c1OC	25%	?	-13	-2
CC(C)Cc1nnc(NC(=O)CCC(=O)N2CCN(c3ccc(Cl)cc3)CC2)s1	-3%	18%	-10	0
CN1/C(=C\C(=S)Nc2ccccc2)C(C)(C)c2ccccc21	?	32µM*	-17	-7
Cc1ccc(C(CCN(Cc2ccccc2)C(=O)c2ccco2)c2ccco2)cc1 (stereo not given)	-5%	40µM*	-2	2
O=C(NCC1CCCO1)c1cc(S(=O)(=O)N2CCCCC2)ccc1Cl (stereo not given)	-10%	.	5	.
SMILES	ELG1 repair inh	Sfp PPTase inh	Giardia kill	Coupling enz
c1ccc2c(NCC3CCCO3)nc(N3CCOCC3)nc2c1 (stereo not given)	-16%	20%	4	3
COc1ccc(NC(=S)NNc2ccc(S(=O)(=O)Nc3ccccc3C(=O)O)cc2[N+](=O)[O-])cc1	?	79µM*	-12	8
CC1(C)Cc2c(sc3c2c(=N)n(Cc2ccco2)c(=O)n3CC(=O)Nc2ccc(Cl)cc2)CO1	21µM*	6%	16	-4
C=CCOC(=O)N[C@H](/C(C(=O)OC)=C(\C)NCc1ccccc1)c1cccc(OC)c1	.	-16%	.	2
CC(=O)c1c(N2CCN(c3ccccc3)CC2)nc(=S)n(-c2ccccc2)c1C	-5%	79µM*	-7	-10
CCN(CC(=O)Nc1ccccc1OC)CC(=O)Nc1ccccc1C(F)(F)F	?	12%	-2	-1
O=C1CCCC2=C1C(c1ccc(Cl)cc1)N=C(Nc1nc3ccccc3o1)N2 (stereo not given)	.	.	5	.
CCN1C(c2ccccc2)=C(c2ccccc2)S/C1=C\C=C1/SC(=S)N(C)C1=O	.	.	0	.
Cc1ccc(NC(=O)c2cccc(S(=O)(=O)N(C)C3CCCCC3)c2)nc1	?	.	11	.
O=S(=O)(Nc1ccc(O)c2ccccc12)c1ccc(Br)cc1	23µM*	-18%	.	-13
CCOC(=O)N1CCN(S(=O)(=O)N2CCCC(C(=O)NCCCN3CCCCC3)C2)CC1 (stereo not given)	-10%	4%	-28	.
CC(=O)N1CCC2(CC1)CN(c1ccccc1)C2	.	6%	.	-4
Nc1cc(S(=O)(=O)N2CCOCC2)ccc1Oc1cccc(Br)c1	13%	.	18	.
O=c1c2ccc([N+](=O)[O-])cc2ncn1CCOc1ccc(Cl)cc1	?	3%	-20	-13
COc1ccc(/C=C/C(=O)OCC(=O)NC(C)CCc2ccccc2)cc1OC (stereo not given)	-17%	.	?	.
CCC1(c2ccc(F)cc2)NC(=O)N(CC(=O)Nc2cccc(S(=O)(=O)N3CCOCC3)c2)C1=O (stereo not given)	.	.	-4	.
CCCC(=Nc1ccc(N)cc1)C1=C(O)C(C(=O)OC)C(C)(C)CC1=O (stereo not given)	?	-27%	-5	-41*
Cc1cc(C(F)(F)F)nc(SCc2ccc(C(=O)O)o2)n1	?	35µM*	-5	17
CC(=O)N1c2ccc(S(=O)(=O)N3CCC(C(=O)Nc4ncccc4C)CC3)cc2CC1C (stereo not given)	8%	11%	-10	.
CC(=O)C1=C(C)NC(SCC(N)=O)=C(C#N)C1CC(C)C (stereo not given)	-11%	7%	-17	4
CC1(C)OC(=O)C2(Cc3ccccc3N3CCC(c4ccccc4)CC32)C(=O)O1 (stereo not given)	.	.	-14	.
Cc1onc(-c2ccccc2Cl)c1C(=O)NCc1nc(-c2ccc(C(F)(F)F)cc2)no1	15µM*	9%	-1	-8
